# Screening results as filed in PubChem.
# This is one part of a sample in which hits are shown more often than they occur.
# mcGAS MS inh = inhibitors of Mus musculus cyclic GMP-AMP synthase, initial high-throughput assay, cell-free, RapidFire MS | Q8C6L5 | recombinant mouse cGAS, cGAMP by RapidFire MS | inhibition, % at 12.5 µM | hit rate 0.18% among 130,000;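 active = inhibition of cGAS enzyme activity at or above 60%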;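 also: enzyme stimulated by 45 bp dsDNA with ATP and GTP substrates; cGAMP share of summed cGAMP plus half ATP and half GTP signals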
# Target sequence (Q8C6L5 whole entry, looked up): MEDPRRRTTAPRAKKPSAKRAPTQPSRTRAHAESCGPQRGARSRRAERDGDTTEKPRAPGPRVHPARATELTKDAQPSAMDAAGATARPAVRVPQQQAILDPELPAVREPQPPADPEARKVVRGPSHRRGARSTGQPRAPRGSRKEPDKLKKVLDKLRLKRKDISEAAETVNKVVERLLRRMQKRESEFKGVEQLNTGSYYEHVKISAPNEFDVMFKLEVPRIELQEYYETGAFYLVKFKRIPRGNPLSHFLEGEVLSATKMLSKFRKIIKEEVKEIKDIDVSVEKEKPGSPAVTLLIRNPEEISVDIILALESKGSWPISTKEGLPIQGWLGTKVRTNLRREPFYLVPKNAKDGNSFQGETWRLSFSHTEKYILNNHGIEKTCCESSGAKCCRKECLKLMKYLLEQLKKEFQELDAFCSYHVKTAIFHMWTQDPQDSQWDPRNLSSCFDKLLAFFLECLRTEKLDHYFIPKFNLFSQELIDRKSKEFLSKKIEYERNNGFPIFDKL
# Hits are given with their value; 0 = inactive.
SMILES,mcGAS MS inh
COc1ccc(-c2ccc(NC(=O)C3CC3)nc2)c2cccnc12,0
COc1ccc2nc3cc(Cl)ccc3c(Nc3cc(CN4CCCC4)c(O)c(CN4CCCC4)c3)c2n1,0
CC(C)C(NS(=O)(=O)c1ccccc1)C(=O)N1CCN(c2ccccc2Cl)CC1 (stereo not given),0
CC(C)c1[nH]ncc1Br,0
CCCCN(C(=O)NCC)c1c(N)n(CCCC)c(=O)[nH]c1=O,0
C=C(N/N=C1/NC(=O)CS1)c1ccccc1,0
Cn1c(=O)c2ccc(C(=O)N(Cc3ccc(C#N)cc3)CC(F)(F)F)nc2n(C)c1=O,0
CCOC(=O)c1c[nH]cc(C)c1=O,0
NC(Cc1ccc(O)cc1)C(=O)O (stereo not given),0
COc1cc(/C=C/c2ccc(O)c(OC)c2)ccc1O,0
CCOCCOC(=O)C1=C(C)N(C)C(=O)NC1c1cccc([N+](=O)[O-])c1 (stereo not given),0
CC1(C)Cc2c(cnn2-c2ccc([N+](=O)[O-])cc2)-c2[nH]c3ccccc3c21,76.3
CCc1cc(=O)[nH]c2n[nH]c(=S)n12,0
CCNc1ccc(C(O)(C(=O)OC)C(F)(F)F)cc1 (stereo not given),0
S=c1nc(-c2ccccc2)[nH]n1CN1CCc2ccccc2C1,76.9
CNc1nc2ccccc2n1/N=C\c1cccc(OC)c1OC,0
COc1cc(/C=c2\sc3nc4cc(Br)cnc4n3c2=O)ccc1O,71.5
O=C(Nc1n[nH]c(=S)s1)c1ccco1,0
N#CC(=C(O)CSc1ccccn1)c1nc2ccccc2s1,0
CC(C)NC(=O)C1(C)CCCCN1C/C=C/c1ccccc1 (stereo not given),0
Cc1ccc(NS(=O)(=O)c2c(C)c(C)c(C)c(C)c2C)c(C)c1O,0
Cc1nn(CC(=O)c2ccc(Cl)cc2Cl)c(C)[n+]1N,0
CCN(C(=O)c1cc2c(=O)n3cccc(C)c3nc2n1C)C1CCCCC1,0
S=C(NCc1ccco1)NC1CCSc2ccccc21 (stereo not given),0
c1ccc(N=c2scc(-c3cccs3)n2N=C2CCCC2)cc1,0
SMILES,mcGAS MS inh
CC(c1ccncn1)N(C)Cc1c(C(=O)N2CCCCCCC2)nc2sccn12 (stereo not given),0
c1ccc(CCc2nn3c(C4COc5ccccc5O4)nnc3s2)cc1 (stereo not given),0
Cc1cccc(NC(=O)c2csc3nc(-c4ccccc4)cn23)n1,0
CCOCCOC(=O)C1=C(C)N(CC)C(=O)NC1c1ccc([N+](=O)[O-])cc1 (stereo not given),98.2
Cc1cccn2c(CNC3CCOC(C)(C)C3)c(C(=O)N3CCOCC3)nc12 (stereo not given),0
CC(C)C(NS(=O)(=O)c1cccc(Cl)c1)C(=O)N1CCN(c2ccccc2)CC1 (stereo not given),0
CCNC(=O)C1(C)CCN1CCC(=O)c1ccc(Br)cc1 (stereo not given),0
O=c1cc(-c2ccccc2)n2c(=S)[nH]nc2[nH]1,67.8
CC(C)NS(=O)(=O)c1ccc(Br)c(C(=O)OCc2ccc(Br)cc2)c1,0
COc1cc(C=C2C(=O)N(C)C(=O)N(C)C2=O)ccc1O,0
CCn1c2ccccc2c2cc(-c3nc(C)c(C)n3CC(=O)N3CC=CCC3)ccc21,0
Cc1nc(Cc2noc(C3CC3c3ccccc3C)n2)no1 (stereo not given),0
CC(=O)Oc1ccccc1CN1C(=O)C(C)(C)ON=C1c1ccc(C(F)(F)F)cc1,0
N[n+]1cnn(CC(=O)c2ccccc2)c1,0
O=C(Nc1nncs1)c1cn(-c2ccccc2Br)nn1,70.5
Cc1ccc(S(=O)(=O)c2nnc(-c3ccccc3)s2)cc1,0
COC(=O)c1c(Nc2ccccc2)sc(C(=O)c2ccc(NC(C)=O)cc2)c1C,0
O=C(CSCc1ccccc1)c1ccccc1Br,0
CCCCC(C)n1[nH]c(=O)cc1N (stereo not given),62.5
Cn1cc(CN2CCCC(CNC(=O)C3(c4ccc(Cl)cc4)CC3)C2)cn1 (stereo not given),0
CCc1nc(C)c(C(=O)NC(C)C2CC3CCC2C3)s1 (stereo not given),0
NC(=O)NCCCOC(=O)C1CC1c1cccc(Cl)c1Cl (stereo not given),0
CN(C)S(=O)(=O)c1ccc(-c2nccc(CCC(F)(F)F)n2)cc1,0
CCN(Cc1noc(C2CCC2)n1)C(=O)c1cnc2ccccc2c1,0
O=C(NCCc1ccccc1)n1ccnc1,0
SMILES,mcGAS MS inh
COc1cc(Cn2nc(C(C)C)c3cnn(C(C)(C)C)c3c2=O)cc(OC)c1,0
COC(=O)c1cc2c(=O)n(-c3ccc(C(C)C)cc3)ccc2nc1C,0
CC(C)C(NS(=O)(=O)c1ccccc1)C(=O)N1CCN(c2cccc(Cl)c2)CC1 (stereo not given),60.2
O=C(Nc1nncs1)c1cnn(Cc2ccccc2Cl)c1,0
CC(=O)Oc1ccc(CN2C(=O)C(C)(C)ON=C2c2ccc(C)cc2)cc1,87.3
Nc1c(-c2ccccc2)cnn1-c1ccc([N+](=O)[O-])cc1,0
O=C(c1c(O)c2ccccc2oc1=O)C1CCC1,0
CC(C)n1c(=O)c(C(=O)NC2CCN(Cc3ccccc3)C2)cc2cccnc21 (stereo not given),0
Cc1ccc(CNC(=O)c2ccn(C)c(=O)c2)cc1F,0
CC(Nc1cccc(NC(=O)CO)c1)c1ncc(C(C)(C)C)o1 (stereo not given),0
O=c1c2ccc(Cl)cc2ncn1CC(O)COCc1cccs1 (stereo not given),0
O=c1c2ccccc2nc2n1CCS2,0
COc1cc(C(=O)N2CCOC(COCc3ccc(F)cc3Cl)C2)cc(OC)c1C (stereo not given),0
O=c1oc2ccc(O)cc2c2c1NCCC2,0
COC(=O)c1c(N2C(=O)C=CC2=O)sc2c1CCCC2,91.4
O=C1CNc2c(c(=O)oc3ccccc23)N1,95.6
Clc1ccc2c(-n3ccnc3)ccnc2c1,66.6
Cc1ccc(F)c(CC(=O)N2CCOC(COc3ccc4c(c3)CCCC4)C2)c1F (stereo not given),0
Cc1cc(C)n(CC(C)NC(=O)c2cc3c(cc2O)CCCC3)n1 (stereo not given),0
CC(C)N(Cc1ccc2c(c1)OCO2)C(=O)c1cccc(-n2cnnc2)c1,0
O=C(COc1ccccc1Cl)N1CCCC(Nc2ccc3c(c2)OCCO3)C1 (stereo not given),0
CCOC(=O)c1cc(C(=O)OCC)c2c(C)cc(C)cc(C)c1-2,87.9
COc1ccc(OC)c2c(C)cc(NC3CCS(=O)(=O)C3)nc12 (stereo not given),0
Cn1cc(C(=O)Nc2nnc(Cc3ccc(F)cc3)s2)ccc1=O,0
N[C@@H](Cc1cc(-c2ccc(Cl)cc2Cl)cc(CP(=O)(O)O)c1O)C(=O)O,69.9
C=c1ccccc1=C1N=C(c2cccc(OCc3nc(C(=O)OC)co3)c2)NO1,0
CC(Nc1ccc(Cl)cc1Cl)C(=O)O (stereo not given),0
O=C1CC(C(F)(F)F)N(C(=O)COC(=O)c2cccc(OCC3CCCO3)c2)c2ccccc2N1 (stereo not given),94.0
CSc1ccc(CC(=O)NCc2cccnc2N2CCN(C(C)=O)CC2)cc1,0
